Several values for one entry are separate records, joined by “and”; a condition that tells them apart may be missing. Identical values can stand only once. Inconclusive results are not listed. Activity calls are given as the source filed them. Unless noted, the call rests on the fitted dose curve; in most records, active means well fitted curve in the direction sought with a large enough effect; inconclusive means small, poorly fitted or top-dose-only effect, or another doubt; inactive means no such curve, though single readings can be large; an effect the other way counts as inactive or inconclusive.
Tests used:
[1] = qHTS assay for small molecule disruptors of the mitochondrial membrane potential - 1 hr assay (AID 651754; calls by dose curve; further: on the % scale 0 is the no-effect control and ±100 the full control effect; nearly all actives have a fitted effect of over 35% in size)
Summary of the method: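 HepG2, 2,000 cells/well, overnight attachment; cpd or DMSO 1 hr, 37C/5% CO2; Mito-MPS dye 30 min, 37C; fluorescence monomer (490/535) and aggregate (540/590).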

[2] = qHTS assay for small molecule disruptors of the mitochondrial membrane potential - 5 hr assay (AID 651755; calls by dose curve; further: on the % scale 0 is the no-effect control and ±100 the full control effect; nearly all actives have a fitted effect of over 40% in size)
Summary of the method: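 HepG2, 2,000 cells/well, overnight attach; cpd or DMSO 5 hr, 37C/5% CO2; Mito-MPS 30 min 37C; fluor 490/535 + 540/590 nm.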

[3] = target: Tumor necrosis factor (Homo sapiens) (UniProt P01375); test: qHTS assay to identify small molecules that stimulate Tumor Necrosis Factor-alpha (TNF-alpha) secretion (AID 651757; active means well fitted curve in the direction sought with a large enough effect in the signal ratio; the % refers to the signal ratio; further: 0% is about no effect)
Summary of the method: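 Read-out is HTRF, a TR-FRET sandwich of cryptate- and XL665-labeled anti-TNF-alpha antibodies detecting cytokine secreted by THP-1 cells. Cells had been incubated with test compounds at 37 C for 17 hrs beforehand.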

[4] = qHTS assay to identify small molecules that stimulate interleukin-8 (IL-8) secretion (AID 651758; active means well fitted activation curve with a large enough effect in the signal ratio; the % refers to the signal ratio; further: 0% is about no effect)
Summary of the method: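 Secreted IL-8 measured by TR-FRET sandwich (cryptate and XL665 antibodies) from THP-1 cells exposed to compound overnight (16 hrs, 37 C).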

[5] = qHTS assay for environmental chemicals that activate the Aryl hydrocarbon Receptor (AhR) signaling pathway (AID 651777); details: 1A2-DRE human hepatoma cells, luciferase, 24 h; activation: hits give high values; further: % of control where 0% means no effect; nearly all actives have a fitted effect of over 15% in size
Summary of the method: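 Concentration–response screening used 1,200 1A2-DRE cells per well, 24 hr compound exposure (37 C, 5% CO2), and One-Glo luminescence as the AhR-driven CYP1A2 reporter signal.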

[6] = target: Nuclear receptor ROR-gamma (Homo sapiens) (UniProt P51449); test: qHTS assay for small molecule antagonists of the retinoid-related orphan receptor gamma (ROR-gamma) signaling pathway (AID 651802);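 further: luciferase reporter luminescence driven by ROR response element; series mostly up to about 92 µM; on the % scale 0 is the no-effect control and ±100 the full control effect; nearly all actives have a fitted effect of over 60% in size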
Summary of the method: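 CHO, TET-inducible ROR + RORE-LUC reporter, 1536-well qHTS. Compound pinned, doxycycline added, 16hr 37C/5% CO2. ONE-Glo, 30 min RT, luminescence; signal drop scored as antagonism.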

[7] = qHTS assay for small molecule agonists of the antioxidant response element (ARE) signaling pathway measured by Nrf2-dependant transcriptional activity (AID 720636; active means well fitted curve in the direction sought with a large enough effect in the repeat runs; an effect the other way counts as inactive or inconclusive;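 further: HepG2 cells with an ARE-driven luciferase reporter; % of control where 0% means no effect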)
Summary of the method: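 Attachment 6 hr at 37 C, then compound versus DMSO vehicle for 16 hr in ARE-luc HepG2 cells (1% dialyzed FBS); luminescence recorded 30 min after ONE-Glo addition at room temperature.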

[8] = qHTS assay for small molecule antagonists of the retinoid-related orphan receptor gamma (ROR-gamma) signaling pathway - cell viability counter screen (AID 720652; active means well fitted curve in the direction sought with a large enough effect in the repeat runs; an effect the other way counts as inactive or inconclusive;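 further: series mostly up to about 92 µM; compound exposure lasted 16 hr before ATP read; on the % scale 0 is the no-effect control and ±100 the full control effect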)
Summary of the method: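 Luminescence from CellTiter-Glo after 30 min at room temperature reported cellular ATP as the cytotoxicity measure. Cells were the CHO reporter line with doxycycline-induced ROR-gamma expression, exposed to compound for 16 hr at 37 C.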

[9] = qHTS assay for small molecule agonists of the antioxidant response element (ARE) signaling pathway measured by Nrf2-dependant transcriptional activity - cell viability counter screen (AID 720653; active means well fitted curve in the direction sought with a large enough effect in the repeat runs; an effect the other way counts as inactive or inconclusive; further: on the % scale 0 is the no-effect control and ±100 the full control effect); details: ARE-bla HepG2 viability, CellTiter-Glo ATP luminescence, 16 h; hits give low values
Summary of the method: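 Cytotoxicity counter screen: intracellular ATP quantified by CellTiter-Glo luminescence in the same ARE-bla HepG2 plates, after 16 h compound exposure and a 2 h beta-lactamase substrate step.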

[10] = qHTS assay for cell viability of HEK293 cells (AID 743288); details: ATP luminescence (CellTiter-Glo), 18 h, hits give low values; further: on the % scale 0 is the no-effect control and ±100 the full control effect; nearly all actives have a fitted effect of over 50% in size
Summary of the method: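 Luminescent ATP quantitation served as the viability read-out. Cells (parental HEK293, 2,000/well) received compounds after at least 5 h at 37 C and were exposed for 18 h before a 30 min room-temperature reagent step.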

[11] = qHTS assay for cell viability of the p53RE-bla HCT-116 cell line (AID 743292); further: on the % scale 0 is the no-effect control and ±100 the full control effect; nearly all actives have a fitted effect of over 55% in size
Summary of the method: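 Compound-exposed HCT-116 (p53RE-bla) cells, 4,000 per well, were kept 16 h at 37 C following a 5 h preincubation. Cell number was estimated from total ATP by CellTiter-Glo luminescence read after 30 min at room temperature.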

[12] = target: Nuclear receptor subfamily 1 group I member 2 (Rattus norvegicus) (UniProt Q9R1A7); test: qHTS assay for small molecule activators of the rat pregnane X receptor (rPXR) signaling pathway (AID 651751; call rule not given here; further: 0% is about no effect); details: rPXR reporter cells, luciferase (One-Glo), 24 h
[13] = qHTS assay for small molecule activators of the human pregnane X receptor (PXR) signaling pathway (AID 720659; call rule not given here; further: 0% is about no effect)
[14] = target: Peroxisome proliferator-activated receptor alpha (Homo sapiens) (UniProt Q07869); test: qHTS assay for small molecule agonists of the peroxisome proliferator-activated receptor alpha (PPARalpha) signaling pathway (AID 651778); details: PathHunter PPARalpha complementation, chemiluminescence, 6 h; hits give high values; further: % of control where 0% means no effect
Summary of the method: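 Chemiluminescence from complemented enzyme reported PPARalpha activation in cells after 6 hr of compound treatment at 37 C. The detection reagent was incubated for 60 min at room temperature, and compounds were scored as agonists.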

Nuclear receptor ROR-gamma (Homo sapiens), sequence (P51449 whole entry, looked up): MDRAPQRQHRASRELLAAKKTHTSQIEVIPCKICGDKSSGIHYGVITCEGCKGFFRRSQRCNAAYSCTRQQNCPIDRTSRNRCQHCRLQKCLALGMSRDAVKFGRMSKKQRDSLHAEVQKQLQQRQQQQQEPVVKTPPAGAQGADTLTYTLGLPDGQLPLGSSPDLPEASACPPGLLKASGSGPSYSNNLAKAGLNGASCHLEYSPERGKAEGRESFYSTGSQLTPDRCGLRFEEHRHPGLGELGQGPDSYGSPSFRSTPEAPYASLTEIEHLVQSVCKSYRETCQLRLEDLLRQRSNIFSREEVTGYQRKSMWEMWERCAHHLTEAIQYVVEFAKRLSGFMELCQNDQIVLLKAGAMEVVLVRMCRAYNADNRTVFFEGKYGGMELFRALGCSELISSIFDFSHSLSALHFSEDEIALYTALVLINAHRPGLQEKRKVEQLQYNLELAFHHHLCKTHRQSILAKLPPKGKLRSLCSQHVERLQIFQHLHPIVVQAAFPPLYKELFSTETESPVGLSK
Peroxisome proliferator-activated receptor alpha (Homo sapiens), sequence (Q07869 whole entry, looked up): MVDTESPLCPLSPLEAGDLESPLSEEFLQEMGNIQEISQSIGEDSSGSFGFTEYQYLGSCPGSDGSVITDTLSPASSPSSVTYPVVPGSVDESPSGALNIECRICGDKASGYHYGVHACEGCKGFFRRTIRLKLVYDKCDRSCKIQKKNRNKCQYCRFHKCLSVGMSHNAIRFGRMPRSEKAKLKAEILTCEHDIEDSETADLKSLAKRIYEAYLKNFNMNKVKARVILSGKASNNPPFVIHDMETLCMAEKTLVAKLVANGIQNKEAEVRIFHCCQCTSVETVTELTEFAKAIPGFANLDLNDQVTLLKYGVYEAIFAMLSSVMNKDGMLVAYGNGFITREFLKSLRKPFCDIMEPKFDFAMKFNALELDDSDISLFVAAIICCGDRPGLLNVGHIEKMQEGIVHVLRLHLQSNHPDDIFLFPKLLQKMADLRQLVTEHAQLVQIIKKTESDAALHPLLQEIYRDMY
Nuclear receptor subfamily 1 group I member 2 (Rattus norvegicus), sequence (Q9R1A7 whole entry, looked up): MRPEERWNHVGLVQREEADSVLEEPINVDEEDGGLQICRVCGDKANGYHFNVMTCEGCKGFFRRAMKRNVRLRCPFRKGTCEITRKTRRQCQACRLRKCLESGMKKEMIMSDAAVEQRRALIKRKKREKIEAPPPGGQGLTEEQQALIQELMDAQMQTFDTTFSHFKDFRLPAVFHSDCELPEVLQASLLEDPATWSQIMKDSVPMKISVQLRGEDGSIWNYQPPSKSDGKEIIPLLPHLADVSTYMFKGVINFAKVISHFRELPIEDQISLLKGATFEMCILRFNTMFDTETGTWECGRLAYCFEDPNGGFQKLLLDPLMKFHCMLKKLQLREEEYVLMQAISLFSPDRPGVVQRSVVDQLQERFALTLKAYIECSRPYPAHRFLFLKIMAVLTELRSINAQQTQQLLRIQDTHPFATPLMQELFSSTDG
Tumor necrosis factor (Homo sapiens), sequence (P01375 whole entry, looked up): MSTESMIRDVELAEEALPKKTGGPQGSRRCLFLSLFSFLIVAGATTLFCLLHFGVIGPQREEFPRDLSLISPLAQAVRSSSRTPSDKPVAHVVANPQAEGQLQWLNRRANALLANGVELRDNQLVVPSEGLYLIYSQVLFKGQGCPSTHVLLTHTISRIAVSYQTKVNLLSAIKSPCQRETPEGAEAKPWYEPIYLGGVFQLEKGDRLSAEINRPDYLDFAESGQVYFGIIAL

CCOC(C)(C)C
inactive: Potency [1] | Potency [2] | Potency [3] | Potency [4] | activation [5] -0.13% | Potency [6] | outcome [7] | Potency [8] | max response [9] -6.47% | max response [10] 9.83% | Potency [11] | max response [12] -4.12% | outcome [13]

CCCOCC(C)OCC(C)O (configuration not stated)
inactive: Potency [1] | Potency [2] | Potency [3] | Potency [4] | max response [14] -1.53% | Potency [6] | outcome [7] | Potency [8] | max response [9] -10.5% | max response [10] -8.35% | Potency [11] | max response [12] -1.49% | outcome [13]

Nc1nc2ccccc2[nH]1
inactive: Potency [1] | Potency [2] | Potency [3] | Potency [4] | activation [5] 11.9% | max response [14] -2.62% | outcome [7] | Potency [8] | max response [10] -5.2% | Potency [11] | max response [12] 10.8% | outcome [13]

CC(=O)c1nccs1
inactive: Potency [1] | Potency [2] | Potency [3] | Potency [4] | max response [14] -1.62% | Potency [6] | outcome [7] | Potency [8] | max response [10] -7.91% | Potency [11] | max response [12] 8.24% | outcome [13]

CC(CCl)OC(C)CCl (configuration not stated)
inactive: Potency [1] | Potency [2] | Potency [3] | Potency [4] | outcome [7] | Potency [8] | max response [9] 6.29% | max response [10] -14.3% | Potency [11] | max response [12] 2.99% | outcome [13]

O=C(O)c1ccccc1C(=O)O
inactive: Potency [1] | Potency [2] | Potency [3] | Potency [4] | outcome [7] | Potency [8] | max response [9] -3.39% | max response [10] -4.91% | Potency [11] | max response [12] -4.53% | outcome [13]

CC(=O)c1ccccc1[N+](=O)[O-]
inactive: Potency [1] | Potency [2] | Potency [3] | Potency [4] | activation [5] -0.15% | Potency [6] | outcome [7] | Potency [8] | max response [9] -1.99% | max response [10] 7.31% | Potency [11] | max response [12] 1.69% | outcome [13]

O=C(O)/C=C/C(=O)O
inactive: Potency [1] | Potency [2] | Potency [3] | Potency [4] | max response [14] -1.33% | Potency [6] | outcome [7] | max response [9] 17.2% | max response [10] -0.445% | Potency [11] | max response [12] 2.11% | outcome [13]

C=CC(=O)NC(C)C
inactive: Potency [1] | Potency [2] | Potency [3] | Potency [4] | max response [14] -6.08% | outcome [7] | Potency [8] | max response [9] -7.91% | Potency [11] | max response [12] 3.94% | outcome [13]

O=C(O)CCSSCCC(=O)O
inactive: Potency [1] | Potency [2] | Potency [3] | Potency [4] | max response [14] -1.98% | Potency [6] | outcome [7] | Potency [8] | max response [10] -9.15% | Potency [11] | max response [12] -1.84% | outcome [13]

O=C(O)c1cc(Cl)cc(Cl)c1
inactive: Potency [1] | Potency [2] | Potency [3] | Potency [4] | activation [5] 0.13% | max response [14] -2.98% | outcome [7] | Potency [8] | max response [9] 0.662% | max response [10] 9.31% | Potency [11] | max response [12] -3.46% | outcome [13]

CC(C)N=C=NC(C)C
inactive: Potency [1] | Potency [2] | Potency [3] | Potency [4] | activation [5] -2.05% | Potency [6] | outcome [7] | Potency [8] | max response [9] -1% | max response [10] 3.11% | Potency [11] | max response [12] 1.41% | outcome [13]

C=C(C)C(=O)OCC(C)C
inactive: Potency [1] | Potency [2] | Potency [3] | activation [5] -0.68% | max response [14] -4.6% | Potency [6] | outcome [7] | Potency [8] | max response [9] -3.35% | max response [10] 2.75% | Potency [11] | max response [12] 5.41% | outcome [13]

CCC(C)(C)C
inactive: Potency [1] | Potency [2] | Potency [3] | Potency [4] | activation [5] -1.03% | Potency [6] | outcome [7] | Potency [8] | max response [9] -1.09% | max response [10] -11.7% | Potency [11] | max response [12] -3.38% | outcome [13]

Oc1c(Cl)ccc(Cl)c1Cl
inactive: Potency [1] | Potency [2] | Potency [3] | Potency [4] | activation [5] -0.586% | max response [14] 6.63% | outcome [7] | Potency [8] | max response [9] 0.617% | Potency [11] | max response [12] 0.125% | outcome [13]

CC(C)(C)OC=O
inactive: Potency [1] | Potency [2] | Potency [3] | Potency [4] | activation [5] -1.07% | Potency [6] | outcome [7] | Potency [8] | max response [9] 9.86% | max response [10] 5.3% | Potency [11] | max response [12] 3.48% | outcome [13]

O=C1OC(=O)c2c(Br)c(Br)c(Br)c(Br)c21
inactive: Potency [1] | Potency [2] | Potency [3] | Potency [4] | activation [5] -1.58% and 0.554% | outcome [7] | Potency [8] | max response [9] -8.33% and -1.37% | max response [10] 2.2% and -6.24% | Potency [11] | max response [12] -2.83% and 0.309% | outcome [13]

CCN(Cc1ccccc1)c1ccccc1
inactive: Potency [1] | Potency [2] | Potency [3] | Potency [4] | activation [5] 0.346% | Potency [6] | outcome [7] | Potency [8] | max response [9] -1.24% | max response [10] -4.87% | Potency [11] | max response [12] -3.13% | outcome [13]

Source: PubChem BioAssay (NCATS)
